This is part of a sample that, as a whole, favours compounds with a hit. Of some 83,000 tested, about 20% had one in any assay.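 Method: cells in 96-well plates; compound added at one concentration; 48 h incubation; percent growth measured; values under 10 scored active.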 Activity calls are given as the source filed them.
Assays:
Experiment in all cases: NCI-60 one-dose screen, 48 h (100 = growth as untreated, 0 = no growth, -100 = all killed)
Conditions in all cases: 10 µM unless noted
NCI-H23 lung = test system: NCI-H23 lung
NCI-H226 lung = test system: NCI-H226 lung
NCI-H322M lung = test system: NCI-H322M lung
HOP-62 NSCLC = test system: HOP-62 NSCLC
NCI-H460 lung = test system: NCI-H460 lung
HOP-92 NSCLC = test system: HOP-92 NSCLC
NCI-H522 lung = test system: NCI-H522 lung
A549/ATCC NSCLC = test system: A549/ATCC NSCLC
786-0 renal = test system: 786-0 renal
COLO 205 colon = test system: COLO 205 colon
DU-145 prostate = test system: DU-145 prostate
K-562 leukemia = test system: K-562 leukemia
MALME-3M melanoma = test system: MALME-3M melanoma
MDA-MB-231 breast = test system: MDA-MB-231 breast
RXF 393 renal = test system: RXF 393 renal
SF-268 CNS = test system: SF-268 CNS
SF-295 CNS = test system: SF-295 CNS
SF-539 CNS = test system: SF-539 CNS
UACC-257 melanoma = test system: UACC-257 melanoma
M14 melanoma = test system: M14 melanoma

Measured: growth

O=C(Cc1ccc(/C=C/C(=O)c2ncc[nH]2)cc1)Nc1cc(F)c(F)c(F)c1
active: 786-0 renal 8.88% | SF-539 CNS 5.66%
inactive: NCI-H23 lung 32.2% | NCI-H226 lung 95.2% | NCI-H322M lung 72.8% | HOP-62 NSCLC 90.6% | NCI-H460 lung 28.2% | HOP-92 NSCLC 116% | NCI-H522 lung 49.1% | A549/ATCC NSCLC 70.6% | COLO 205 colon 64.9% | DU-145 prostate 18.7% | K-562 leukemia 18.3% | MALME-3M melanoma 93.7% | MDA-MB-231 breast 41.4% | RXF 393 renal 13.1% | SF-268 CNS 58.3% | SF-295 CNS 77.3% | UACC-257 melanoma 99.9% | M14 melanoma 85.2%

COc1cc(N2C(=O)[C@H](Cl)C2c2ccc(SC)cc2)cc(OC)c1OC (stereo not given in full)
inactive: NCI-H23 lung 16.7% | NCI-H226 lung 53.8% | NCI-H322M lung 42.9% | HOP-62 NSCLC 23.1% | A549/ATCC NSCLC 11.1% | MALME-3M melanoma 78.4% | MDA-MB-231 breast 29.3% | SF-268 CNS 28.9% | UACC-257 melanoma 27.3%
active: NCI-H460 lung 5.39% | HOP-92 NSCLC -0.311% | NCI-H522 lung -7.37% | 786-0 renal -0.223% | COLO 205 colon -45.6% | DU-145 prostate 7.66% | K-562 leukemia 4.94% | RXF 393 renal -16.1% | SF-295 CNS -7.12% | SF-539 CNS 8.03% | M14 melanoma -2.68%

C#COc1cccc(Nc2ncnc3cc(NC(=O)[C@H](C)Cl)ccc23)c1
active: HOP-62 NSCLC 7.33% [6.25 µM] | NCI-H460 lung 3.29% [6.25 µM] | NCI-H522 lung -46.2% [6.25 µM] | A549/ATCC NSCLC 2.95% [6.25 µM] | SF-295 CNS 1.61% [6.25 µM] | SF-539 CNS 0.539% [6.25 µM]
inactive: NCI-H23 lung 18.5% [6.25 µM] | NCI-H226 lung 41.7% [6.25 µM] | NCI-H322M lung 30% [6.25 µM] | HOP-92 NSCLC 81.5% [6.25 µM] | 786-0 renal 14.2% [6.25 µM] | COLO 205 colon 12.2% [6.25 µM] | DU-145 prostate 20.3% [6.25 µM] | K-562 leukemia 99.7% [6.25 µM] | MALME-3M melanoma 37.5% [6.25 µM] | MDA-MB-231 breast 19.1% [6.25 µM] | RXF 393 renal 15.5% [6.25 µM] | SF-268 CNS 27.7% [6.25 µM] | UACC-257 melanoma 21.2% [6.25 µM] | M14 melanoma 11.7% [6.25 µM]

CN(C)c1ccc([C@@H](C(=O)Nc2cccc([N+](=O)[O-])c2)N(C(=O)c2cc3ccccc3[nH]2)c2cccc([N+](=O)[O-])c2)cc1
inactive: NCI-H23 lung 97.5% | NCI-H226 lung 97.5% | NCI-H322M lung 95% | HOP-62 NSCLC 88.7% | NCI-H460 lung 98.2% | HOP-92 NSCLC 70.9% | NCI-H522 lung 92.3% | A549/ATCC NSCLC 92.9% | 786-0 renal 95.5% | COLO 205 colon 102% | DU-145 prostate 107% | K-562 leukemia 100% | MALME-3M melanoma 96.5% | MDA-MB-231 breast 96.5% | RXF 393 renal 100% | SF-268 CNS 97.4% | SF-295 CNS 100% | SF-539 CNS 90.3% | UACC-257 melanoma 93.4% | M14 melanoma 93.7%

Cc1ccc(O)c(NC(=O)c2cccc(Nc3ccnc(C(F)(F)F)c3)c2)c1
inactive: NCI-H23 lung 44.1% | NCI-H226 lung 44.8% | NCI-H322M lung 86.5% | HOP-62 NSCLC 85.6% | NCI-H460 lung 55.4% | HOP-92 NSCLC 77.6% | NCI-H522 lung 43.1% | A549/ATCC NSCLC 60.3% | 786-0 renal 50% | COLO 205 colon 128% | DU-145 prostate 80.9% | K-562 leukemia 40.9% | MALME-3M melanoma 70.1% | MDA-MB-231 breast 58.9% | RXF 393 renal 91.2% | SF-268 CNS 76.6% | SF-295 CNS 40.3% | SF-539 CNS 72.6% | UACC-257 melanoma 58.7% | M14 melanoma 68.4%

COc1cc2c3c(c4c5ccccc5[nH]c4c2c(OC)c1OC)C(=O)N(CCN1CCCCC1)C3=O
active: NCI-H460 lung -48.3% | A549/ATCC NSCLC -63.3% | 786-0 renal -85.9% | DU-145 prostate -91.2% | K-562 leukemia 3.53% | RXF 393 renal -9.89%
inactive: NCI-H23 lung 17.5% | NCI-H226 lung 28.2% | NCI-H322M lung 32% | HOP-62 NSCLC 41.7% | HOP-92 NSCLC 48.7% | NCI-H522 lung 36.3% | COLO 205 colon 28.3% | MALME-3M melanoma 32% | MDA-MB-231 breast 38.1% | SF-268 CNS 22.7% | SF-295 CNS 32.9% | SF-539 CNS 41.4% | UACC-257 melanoma 42.2% | M14 melanoma 12.3%

O=C(Nc1cccnc1Nc1ccccc1)c1cn(Cc2cccc(Oc3ccccc3)c2)nn1
inactive: NCI-H23 lung 68.3% | NCI-H226 lung 64.7% | NCI-H322M lung 71.8% | HOP-62 NSCLC 78.6% | NCI-H460 lung 42.6% | HOP-92 NSCLC 71.2% | NCI-H522 lung 61.3% | A549/ATCC NSCLC 57.9% | 786-0 renal 56.7% | COLO 205 colon 107% | DU-145 prostate 69.8% | K-562 leukemia 33% | MALME-3M melanoma 56.3% | MDA-MB-231 breast 57.3% | RXF 393 renal 50.1% | SF-268 CNS 53.6% | SF-295 CNS 52.3% | SF-539 CNS 42% | UACC-257 melanoma 73% | M14 melanoma 27.5%

O=c1cc(C(F)(F)F)c2cc(-c3cc4ccccc4c(=O)o3)c(O)cc2o1
inactive: NCI-H23 lung 54.9% | NCI-H226 lung 68.4% | NCI-H322M lung 87.6% | HOP-62 NSCLC 82.6% | NCI-H460 lung 58.9% | NCI-H522 lung 31.3% | A549/ATCC NSCLC 78.5% | 786-0 renal 80.2% | COLO 205 colon 107% | DU-145 prostate 96.5% | K-562 leukemia 50% | MALME-3M melanoma 91.5% | MDA-MB-231 breast 85.7% | RXF 393 renal 86.3% | SF-268 CNS 79.2% | SF-295 CNS 89.4% | SF-539 CNS 73.3% | UACC-257 melanoma 70.6% | M14 melanoma 68%
active: HOP-92 NSCLC -0.397%

Reference: PubChem BioAssay (NCI)
